Measured values reported in PubChem BioAssay (EPA / NIEHS).
Records with an inconclusive call do not appear. The source made the active and inactive calls. The calls were made as follows: active = hit-call score of the fitted dose curve at least 0.9, where 1 is the maximum; inconclusive = response in the unintended direction; inactive = score below 0.9.

molecular target: human Vitamin D Receptor (VDR), VDR (gene 7421) (UniProt P11473); test: ATG_VDR_TRANS: Attagene TRANS-FACTORIAL HepG2 Assay for human Vitamin D Receptor (VDR) (AID 2283022)
Method in brief: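 HepG2 cells were transiently transfected with GAL4-UAS reporter units and a chimeric VDR-Gal4 construct, then dosed for 24 hours. Reporter mRNA was quantified by RT-PCR, fluorescent labeling, HpaI digestion and capillary electrophoresis; gain of signal analysed vs DMSO.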

human Vitamin D Receptor (VDR), VDR (gene 7421), sequence (P11473 whole entry, looked up, the tested form may be a part): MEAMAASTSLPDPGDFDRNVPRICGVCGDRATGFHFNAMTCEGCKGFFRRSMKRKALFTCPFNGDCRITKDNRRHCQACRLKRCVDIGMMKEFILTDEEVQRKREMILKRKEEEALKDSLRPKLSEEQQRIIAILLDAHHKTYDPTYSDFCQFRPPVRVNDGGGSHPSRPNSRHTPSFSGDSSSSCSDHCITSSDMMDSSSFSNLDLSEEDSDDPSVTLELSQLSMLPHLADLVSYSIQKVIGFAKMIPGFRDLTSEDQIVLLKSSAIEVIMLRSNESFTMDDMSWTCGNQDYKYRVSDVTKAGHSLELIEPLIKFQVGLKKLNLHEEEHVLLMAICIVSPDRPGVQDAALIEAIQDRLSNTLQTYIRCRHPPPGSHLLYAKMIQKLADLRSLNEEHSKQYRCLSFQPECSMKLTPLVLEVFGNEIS

outcome, inactive:
O=C1O[C@@H]2[C@@H](O)[C@H](O)O[C@@H]2[C@H]1O
C=C(C)[C@@H]1CCC2=CC(=O)C[C@@H](C)[C@]2(C)C1
CC(C)(C)NC(N)=O
Cc1ccc2sc3cccc(C)c3c2c1
OCCN1CCNCC1
COC(=O)C1=C(C)NC(C)=C(C(=O)OCCN(C)Cc2ccccc2)C1c1cccc([N+](=O)[O-])c1 (stereo not drawn)
CC(C)(C)c1cc(CCC(=O)NN)cc(C(C)(C)C)c1O
COc1nc(C)nc(N)n1
c1ccc(CCCc2ccccn2)cc1
Cc1c(Cl)c(=O)oc2cc(O)ccc12
COc1cccc(OC)c1
CN1[C@@H]2CC(OC(=O)[C@H](CO)c3ccccc3)C[C@H]1[C@@H]1O[C@@H]12 (stereo partly drawn)
Nc1cc(Cl)c(O)c(Cl)c1
CN(C)CCCN
O=S(=O)(O)c1ccc(O)c2ncccc12
C[C@H]1C[C@H]2[C@@H]3CCC4=CC(=O)C=C[C@]4(C)[C@@]3(F)[C@@H](O)C[C@]2(C)[C@@]1(O)C(=O)COP(=O)(O)O
Fc1c(F)c(F)c(Br)c(F)c1F
COC(=O)OC
CC(C)=CCCC(C)=CCCC(C)=CCO
CC(=O)C=CC1=C(C)CCCC1(C)C
O=C(O)CCCCC1CCSS1 (stereo not drawn)
O=c1cc(-c2ccccc2)oc2cc(O)cc(O)c12
Clc1ccc(Cl)c(Cl)c1Cl
CC1=CC(=O)NS(=O)(=O)O1
CC(c1cc2ccccc2s1)N(O)C(N)=O (stereo not drawn)
C=C(C)C(=O)NCCCN(C)C
COC(C(=O)O)c1ccccc1 (stereo not drawn)
c1cc(C(c2ccc(OCC3CO3)cc2)c2ccc(OCC3CO3)cc2)ccc1OCC1CO1 (stereo not drawn)
CN(C)c1ccc(O)c2c1C[C@H]1C[C@H]3[C@H](N(C)C)C(=O)C(C(N)=O)=C(O)[C@@]3(O)C(=O)C1=C2O
O=C1CCc2ccccc2O1
Cc1ncc([N+](=O)[O-])n1C
Nc1ccc(F)c([N+](=O)[O-])c1
CC(C)=CCCC(C)CC=O (stereo not drawn)
CC(C=O)Cc1ccc(C(C)C)cc1 (stereo not drawn)
CCCCOCCOCCSC#N
COC(=O)Cc1cccc2ccccc12
CC(CCO)CCc1ccccc1 (stereo not drawn)
CC(C)C[C@H]1C(=O)N2CCC[C@H]2[C@]2(O)O[C@](NC(=O)[C@@H]3C=C4c5cccc6[nH]c(Br)c(c56)C[C@H]4N(C)C3)(C(C)C)C(=O)N12
